PubChem BioAssay (Tox21)
Results filed as inconclusive are left out. Entries that show only a call come without a potency. The source holds several records for some structures; these can differ, active in one and inactive in another. The source made the active and inactive calls. Calls follow the shape of the dose curve; as a rule, active = well fitted cell-killing curve with a large enough effect in the repeat runs; inconclusive = weak or mixed curves; inactive = flat fitted curve, though single readings scatter.

Experiment: qHTS RealTime-Glo MT Cell Viability Assay in HepG2 cells - 16 hour (AID 1224885); also: nearly all actives have a fitted effect of over 50% in size
Conditions: RealTime-Glo luminescence; series mostly up to 76.8 µM
Text: U.S. Tox21 Program National Center for Advancing Translational Sciences [NCATS] NIH Chemical Genomics Center [NCGC] U.S. Environmental Protection Agency [EPA] National Institutes of Environmental Health Sciences [NIEHS] National Toxicology Program [NTP] U.S. Food and Drug Administration [FDA] Tox21 Assay Overview: Measure of cell viability is critical in the cell-base assay. Analysis of cell viability is necessary for the characterization of cell responses to cytotoxic drugs and environmental stress. A RealTime-Glo MT Cell Viability Assay to monitor cell viability in real time of continues cell culture during 40 hours of compound treatment was used to screen Tox21 10K library compounds in HepG2 cells. The RealTime-Glo MT Cell Viability Assay is a nonlytic, homogeneous, bioluminescent method to measure cell viability in real time using a simple, plate-based method. The assay involves adding NanoLuc luciferase and a cell-permeant prosubstrate to cells in culture. Viable cells reduce the proprietary prosubstrate to generate a substrate for NanoLuc luciferase. This substrate diffuses from cells into the surrounding culture medium, where it is rapidly used by the NanoLuc Enzyme to produce a luminescent signal. The signal correlates with the number of viable cells, making the assay well suited for cytotoxicity studies.
Tox21 Assay Protocol Summary: The mixture of HepG2 cell suspension and reagents were dispensed at 600cells/6 ul/well in 1536-well tissue culture treated black solid bottom plates using a Multidrop dispenser. After the assay plates were incubated at a 37 C/5% CO2 incubator for 5 hours, 23 nL of compounds dissolved in DMSO, positive and negative controls was transferred to the assay plate by a pintool work station. The plates were incubated at 37 C for 40 hours. The luminescence intensity were measured at 0h, 8h, 16h, 24h, 32h and 40h time points using ViewLux plate reader during compound treatment.
Potency is read from the fitted curve at half-maximal effect.

SMILES | Potency
CCCC(CCC)C(=O)O | inactive
NNC(=O)c1ccncc1 | inactive
N=C(N)c1ccc(OCCCCCOc2ccc(C(=N)N)cc2)cc1 | inactive
Cn1c(=O)c2[nH]cnc2n(C)c1=O | inactive
CCCCCCCCCCCCCCCC(=O)O | inactive
COc1ccc2[nH]cc(CCNC(C)=O)c2c1 | inactive
COc1c2occc2cc2ccc(=O)oc12 | inactive
O=C(O)c1cccc([N+](=O)[O-])c1 | inactive
Cc1cn([C@H]2C[C@H](N=[N+]=[N-])[C@@H](CO)O2)c(=O)[nH]c1=O | inactive
C1N2CN3CN1CN(C2)C3 | inactive
OCCc1ccccc1 | inactive
O=C(O)/C=C\C(=O)O | inactive
O=C(O)c1[nH]n(-c2ccc(S(=O)(=O)O)cc2)c(=O)c1N=Nc1ccc(S(=O)(=O)O)cc1 | inactive
O=NO | inactive
CCCCC(CC)COC(=O)/C=C/c1ccc(OC)cc1 (stereo not given) | inactive
O=C(c1ccccc1)C(O)c1ccccc1 (stereo not given) | inactive
CC(=O)NS(=O)(=O)c1ccc(N)cc1 | inactive
CCCNC(=O)NS(=O)(=O)c1ccc(Cl)cc1 | inactive
CC(C)(Oc1ccc(C2CC2(Cl)Cl)cc1)C(=O)O (stereo not given) | inactive
CC(O)CN(CCN(CC(C)O)CC(C)O)CC(C)O (stereo not given) | inactive

SMILES | Potency
Cc1ccc(S(=O)(=O)NC(=O)NN2CCCCCC2)cc1 | inactive
NC(=O)c1cnccn1 | inactive
CC(=O)Nc1nnc(S(N)(=O)=O)s1 | inactive
O=C(O)CCCCC(=O)O | inactive
Cc1ccccc1C(OCCN(C)C)c1ccccc1 (stereo not given) | inactive
CCCC(O)C(CC)CO (stereo not given) | inactive
C/C=C/c1ccc(OC)cc1 | inactive
O=c1ccc2ccccc2o1 | inactive
CCCCC1C(=O)N(c2ccccc2)N(c2ccccc2)C1=O | inactive
c1ccc2[nH]ccc2c1 | 15.2 µM (active) and inactive
NS(=O)(=O)c1cc(C(=O)O)c(NCc2ccco2)cc1Cl | inactive
Nc1ccn([C@H]2CC[C@@H](CO)O2)c(=O)n1 | inactive
Nc1ccc(O)c(C(=O)O)c1 | inactive
CC(C)[C@@H]1CC[C@@H](C)C[C@H]1O | inactive
O=C(O)c1cc(N=Nc2ccc(S(=O)(=O)Nc3ccccn3)cc2)ccc1O | inactive
O=C(O)CS | inactive
Cc1ccc(O)cc1 | inactive
Cc1ccc(C)c(OCCCC(C)(C)C(=O)O)c1 | inactive
O=C1CN(/N=C/c2ccc([N+](=O)[O-])o2)C(=O)N1 | inactive
OC(Cn1cncn1)(Cn1cncn1)c1ccc(F)cc1F | inactive
